Source: PubChem
Most compounds without a hit are left out; they make up all but 1.1% or so of the library.
COUP-TFII inh – blocks human COUP-TFII nuclear receptor | inhibition, % at 8.6 µM | AID 686940 | P24468 | 370,000 compounds, 0.7% hits | HEK293T NGFI-A luciferase reporter, luminescence;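 active means inhibition above a per-plate cutoff, mean inhibition of test wells between control levels plus 3 SD, cut at about 38% in these data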;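 further: cells cotransfected with COUP-TFII expression vector driving the NGFI-A reporter; 0% = median of COUP-TF2 test wells and 100% = reporter-only cells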
GalR3 antag – blocks the human galanin receptor 3. O60755. HEK293 GalR3-CNG cAMP membrane potential fluorescence; galR3 body fused to GalR1 C-terminus. inhibition, % at 3 µM. 360,000 compounds, 0.44% hits;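 active means inhibition above the screen-wide average plus 3 SD, cut at about 13% in these data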;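 further: forskolin and galanin both at EC90 stimulate the cells; cAMP rise reported by CNG channel membrane potential dye signal; 0% = forskolin plus galanin with DMSO and 100% = forskolin alone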
LRH-1 inv ag – suppresses constitutive activity of human LRH-1. HEK293T StAR-luciferase reporter, LRH-1 transfected, 24 h. 360,000 compounds, 0.13% hits. inhibition, % at 3.6 µM. O00482;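 active means inhibition above the mean inhibition of all tested compounds plus 3 SD, cut at about 73% in these data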;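 further: 0% = DMSO wells and 100% = reporter-only cells lacking LRH-1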
SRC2 inh – human SRC2 (NCOA2) inhibition. Q15596. 370,000 compounds, 0.17% hits. AID 651957. HEK293 GAL4-SRC2 luciferase reporter, luminescence. inhibition, % at 9 µM;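 active means inhibition above the mean inhibition of all tested compounds plus 3 SD, set per campaign, cut at about 52% in these data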;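 further: 0% = DMSO treated cells and 100% = cells given Gossypol at 36 µM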
Target sequence (Q15596 whole entry, looked up, the tested form may be a part): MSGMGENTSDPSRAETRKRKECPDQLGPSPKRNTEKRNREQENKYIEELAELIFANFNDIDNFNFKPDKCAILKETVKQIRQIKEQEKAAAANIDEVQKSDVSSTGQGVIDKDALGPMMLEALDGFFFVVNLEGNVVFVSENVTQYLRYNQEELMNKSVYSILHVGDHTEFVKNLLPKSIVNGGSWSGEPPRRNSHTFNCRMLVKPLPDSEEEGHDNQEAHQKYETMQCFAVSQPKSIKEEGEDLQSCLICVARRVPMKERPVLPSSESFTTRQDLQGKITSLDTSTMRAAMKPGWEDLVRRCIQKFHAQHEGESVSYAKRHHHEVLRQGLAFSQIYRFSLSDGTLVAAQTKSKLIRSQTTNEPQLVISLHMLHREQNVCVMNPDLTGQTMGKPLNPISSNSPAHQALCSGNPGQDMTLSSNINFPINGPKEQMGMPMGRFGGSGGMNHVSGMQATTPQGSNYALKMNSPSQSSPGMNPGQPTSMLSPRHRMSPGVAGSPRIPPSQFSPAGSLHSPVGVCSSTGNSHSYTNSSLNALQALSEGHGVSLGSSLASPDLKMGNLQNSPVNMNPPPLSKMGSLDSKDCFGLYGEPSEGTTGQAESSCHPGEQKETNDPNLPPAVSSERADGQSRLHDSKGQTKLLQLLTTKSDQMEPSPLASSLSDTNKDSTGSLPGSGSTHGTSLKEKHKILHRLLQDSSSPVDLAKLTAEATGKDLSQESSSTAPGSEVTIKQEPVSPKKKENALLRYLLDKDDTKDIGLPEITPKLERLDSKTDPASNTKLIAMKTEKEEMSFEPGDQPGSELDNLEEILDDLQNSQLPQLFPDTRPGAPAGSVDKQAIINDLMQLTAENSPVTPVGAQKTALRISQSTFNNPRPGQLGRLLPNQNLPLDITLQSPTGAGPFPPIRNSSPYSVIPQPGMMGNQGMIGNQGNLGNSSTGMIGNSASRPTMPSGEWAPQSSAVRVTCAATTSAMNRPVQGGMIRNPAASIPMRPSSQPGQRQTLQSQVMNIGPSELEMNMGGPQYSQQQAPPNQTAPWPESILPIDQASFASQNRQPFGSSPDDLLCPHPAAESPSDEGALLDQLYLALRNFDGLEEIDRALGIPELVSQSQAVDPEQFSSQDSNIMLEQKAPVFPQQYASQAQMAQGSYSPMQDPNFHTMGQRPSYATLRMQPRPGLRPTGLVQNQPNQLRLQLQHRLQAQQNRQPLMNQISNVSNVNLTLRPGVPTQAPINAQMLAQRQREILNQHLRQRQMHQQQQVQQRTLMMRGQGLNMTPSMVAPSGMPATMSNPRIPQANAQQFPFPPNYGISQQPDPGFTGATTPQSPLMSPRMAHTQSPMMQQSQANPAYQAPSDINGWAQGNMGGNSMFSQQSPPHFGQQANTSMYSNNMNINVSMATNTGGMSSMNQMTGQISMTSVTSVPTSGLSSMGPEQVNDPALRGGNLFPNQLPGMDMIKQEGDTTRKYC
SRC3 inh – inhibits human SRC3 coactivator. Q9Y6Q9. HEK293 GAL4-SRC3 luciferase reporter, luminescence. inhibition, % at 3.6 µM. 360,000 compounds, 0.17% hits. AID 588352;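 active means inhibition above a per-campaign cutoff, the mean of all compounds plus 3 SD, cut at about 60% in these data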;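 further: 0% = DMSO-treated cells and 100% = gossypol-treated cells at 36 µM; higher means less SRC3-driven luciferase light from the GAL4 reporter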
NCOA1 inh – inhibits human SRC1 coactivator; inhibition, % at 3.6 µM; HEK293 GAL4-SRC1 luciferase reporter, luminescence; 360,000 compounds, 0.12% hits; Q15788;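 active means inhibition above the campaign mean plus 3 SD, with each screening campaign given its own cutoff, cut at about 60% in these data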;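 further: 0% = DMSO treated cells and 100% = gossypol at 36 µM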
GalR3 antag conf – confirmation of human galanin receptor 3 antagonists. AID 652245. HEK293 GalR3 CNG cAMP biosensor, membrane potential fluorescence; galR3 fused to GalR1 carboxy tail; challenged with forskolin and galanin at EC90. shares compounds with GalR3 antag. inhibition, % at 3 µM. 1,600 compounds, 59% hits;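 active means inhibition above the primary screen's cutoff, the mean inhibition of all screened compounds plus 3 SD, cut at about 13% in these data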;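 further: 0% = forskolin plus galanin and 100% = forskolin alone with DMSO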
CNG parental – acts as nonspecific agonist in parental HEK-CNG cells; shares compounds with GalR3 antag; HEK293-CNG parental cells, cAMP membrane potential fluorescence; normalised: DMSO wells 0%, forskolin wells 100%; activation, % at 3 µM; 1,600 compounds, 10% hits; in the data active means activation above about 1.3%
Gal4-VP16 ctr – inhibits VP16 reporter, flagging COUP-TFII antagonist hits; 2,500 compounds, 25% hits; HEK293 Gal4-VP16 luciferase reporter, luminescence; shares compounds with COUP-TFII inh; inhibition, % at 8.5 µM; in the data active means inhibition above about 13%
COUP-TFII conf – COUP-TFII (NR2F2) inhibition, confirmation assay | shares compounds with COUP-TFII inh | HEK293 NGFI-A luciferase reporter, luminescence | inhibition, % at 8.5 µM | 2,500 compounds, 45% hits | AID 687008;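 active means mean inhibition over three repeats above a set limit taken from the earlier primary screen, cut at about 38% in these data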;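 further: 100% = cells given the luciferase reporter alone without the COUP-TF2 vector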
* hit, by the source's call; nt = no result given.

SMILES | COUP-TFII inh | GalR3 antag | LRH-1 inv ag | SRC2 inh | SRC3 inh | NCOA1 inh | GalR3 antag conf | CNG parental | Gal4-VP16 ctr | COUP-TFII conf
O=C(O)CCCc1nc(-c2ccc(Cl)cc2)no1 | 44* | -3 | 12 | 40 | 13 | 3 | nt | nt | 32* | 14
O=C(C[n+]1ccc(C(=O)NCc2ccccc2)cc1)c1ccc2c(c1)OCCO2 | -12 | -3 | 22 | 11 | 4 | 10 | nt | nt | nt | nt
C=CCN1[C@H](CC(C)C)COc2cccc(N3CCSCC3)c2S1(=O)=O | 1 | nt | nt | -15 | nt | nt | nt | nt | nt | nt
COc1cc(/C=C2\SC(=S)N(CCC(=O)NC3CCCC3)C2=O)cc(OC)c1OC | 3 | -7 | 8 | -3 | 58 | 7 | nt | nt | nt | nt
OCC1(Cc2ccccc2)CCN(Cc2cnc(-c3cccc4ccccc34)nc2)CC1 | -10 | -5 | -2 | 2 | 13 | -16 | nt | nt | nt | nt
O=C(Nc1cccc(Br)c1)c1ccc(CN2CCc3ccccc3C2)cc1 | 53* | 85* | 30 | 22 | 0 | 10 | 107* | 0 | -24 | 32
CCc1ccc(OC)c(S(=O)(=O)Nc2ccc(Cc3ccncc3)cc2)c1 | 64* | 46* | 23 | 23 | 25 | 22 | 8 | 0 | 4 | 36
O=C(N/N=C/c1ccc([N+](=O)[O-])s1)c1ccccc1Br | 26 | -4 | 53 | 32 | 20 | -21 | nt | nt | nt | nt
Cc1cccc(-n2ncc3c2CCCC3NC(=O)C2(C(N)=O)CC2)c1C (stereo not drawn) | 66* | 114* | 51 | 28 | 30 | 28 | 106* | -1 | 4 | 52*
CCOc1ccc(-c2cc(C(=O)Nc3ccc(C)c(NS(C)(=O)=O)c3)[nH]n2)c(C)c1 | 62* | 14* | 26 | 16 | 18 | 29 | 99* | -1 | -6 | 22
Cc1ccc(C)c(NC(=O)CN(C)C(=O)c2cccc(S(=O)(=O)N3CCN(Cc4ccccc4)CC3)c2)c1 | 45* | 1 | 7 | 23 | 28 | -5 | nt | nt | -4 | 31
O=C(NC1CCCCCCC1)c1cc(COc2ccc3ncccc3c2)on1 | 62* | 68* | 42 | 31 | 35 | 24 | 92* | 1 | 2 | 63*
Cc1cc(C)cc(-c2c(C(=O)c3ccc(Br)cc3)[nH]c(N)c2C(=O)NCc2ccc(Cl)cc2)c1 | 8 | nt | nt | nt | nt | nt | nt | nt | nt | nt
N#Cc1ccccc1N1CCN(S(=O)(=O)c2ccc3c(c2)CCC(=O)N3)CC1 | 10 | nt | nt | 3 | nt | nt | nt | nt | nt | nt
CCC(NC(=O)Nc1nnc(C(F)(F)F)s1)(C(F)(F)F)C(F)(F)F | 67* | 58* | 62 | 24 | 76* | 56 | 84* | 0 | 17* | 60*
CC(C)C[C@@H]1COc2cc(Br)ccc2S(=O)(=O)N1Cc1cn(CCC2OCCO2)nn1 | -19 | nt | nt | 13 | nt | nt | nt | nt | nt | nt
Cc1ccc(-c2nnc(SCC(=O)NN=Cc3c[nH]c4ccccc34)n2-c2ccccc2)cc1 | -1 | nt | nt | 7 | nt | nt | nt | nt | nt | nt
CCC(CO)Nc1cccc2c1S(=O)(=O)N(Cc1cn(Cc3cccc(C(F)(F)F)c3)nn1)Cc1ccccc1O2 (stereo not drawn) | 4 | nt | nt | 17 | nt | nt | nt | nt | nt | nt
N/C(=N\OC(=O)c1ccc(Cl)cc1Cl)c1ccccn1 | 37 | -2 | -29 | 46 | 15 | -33 | nt | nt | nt | nt
O=C(Nc1nccs1)c1cc2c(s1)CCCCC2 | 42* | -8 | -5 | 58* | 7 | -11 | nt | nt | -55 | -10
CC(C)(C)OC(=O)n1ccc2ccc(-c3ccc4cc[nH]c4c3)cc21 | -30 | nt | nt | -25 | nt | nt | nt | nt | nt | nt
COc1ccc(S(=O)(=O)N/N=C\c2ccc3c(c2)OCO3)c(OC)c1 | 48* | 100* | 15 | 34 | 6 | 4 | 73* | 0 | -5 | 27
O=C(NC1CCCc2c1cnn2-c1ccccc1F)c1ccncc1 (stereo not drawn) | 63* | 32* | 38 | 1 | 14 | 24 | 75* | 0 | 14* | 49*
Cc1c(C(=O)NCc2cccc(Cl)c2)sc(=O)n1Cc1ccc(C(=O)N(C)C)cc1 | 27 | -1 | -21 | 7 | 4 | -6 | nt | nt | nt | nt
COc1ccc(CN2CCC(C(=O)Nc3ccc(Oc4ccccc4)nc3)CC2)cc1F | 48* | 62* | 6 | 37 | 18 | 11 | 101* | 0 | -1 | 31
SMILES | COUP-TFII inh | GalR3 antag | LRH-1 inv ag | SRC2 inh | SRC3 inh | NCOA1 inh | GalR3 antag conf | CNG parental | Gal4-VP16 ctr | COUP-TFII conf
FC(F)(F)c1cccc(Cc2noc(CN3CCC(c4ccncc4)CC3)n2)c1 | 53* | -7 | 34 | 10 | 9 | 14 | nt | nt | 7 | 35
Cc1ccc(CN2CCN(Cc3ccc(-n4cccn4)cc3)CC2CCO)cc1 (stereo not drawn) | 7 | -7 | 2 | 13 | 20 | -2 | nt | nt | nt | nt
O=S(=O)(CC1NCc2cc(F)ccc21)NCc1ccc(F)cc1 (stereo not drawn) | -7 | nt | nt | 8 | nt | nt | nt | nt | nt | nt
CCc1cc(C(=O)NC2CCCc3c2cnn3-c2cccc(C)c2C)n(C)n1 (stereo not drawn) | 64* | 99* | nt | 12 | nt | nt | 102* | 0 | 9 | 66*
CC(=O)Nc1ccc(NC(=O)c2csc([C@@H]3C[C@H](O)[C@@H](CO)O3)n2)cc1 | -5 | -6 | 11 | -14 | -8 | -1 | nt | nt | nt | nt
COc1ccc(/C=C/C(Cc2cccc(C(C)=O)c2)c2ccc(C)cc2)cc1 (stereo not drawn) | -8 | nt | nt | -2 | nt | nt | nt | nt | nt | nt
CC(COc1cccc(C#N)c1)CN1CCC(C(O)(c2ccccc2)c2ccccc2)CC1 (stereo not drawn) | 0 | nt | nt | 25 | nt | nt | nt | nt | nt | nt
CCOc1ccc(-n2c(SCC(=O)Nc3ccc4cn[nH]c4c3)nnc2-c2ccncc2)cc1 | -19 | nt | nt | -6 | nt | nt | nt | nt | nt | nt
CCC(O)C1CCN(C(=O)c2cc(COc3ccc4ncccc4c3)on2)CC1 (stereo not drawn) | 72* | 101* | 33 | 4 | 1 | 24 | 91* | 0 | 5 | 63*
CC(C)(C)c1ccc(-c2cn(-c3ccc(Br)cc3)c3[n+]2CCCS3)cc1 | 50* | 25* | 83* | 21 | 50 | 51 | 60* | 1.7* | 18* | 37
